Bioassay records from PubChem BioAssay.
Pf apPOL block: Pf-apPOL DNA polymerase inhibition; inhibition, % at 10 µM; Recombinant Pf-apPOL, molecular beacon fluorescence, 1.5 h; 0.25% of 210,000 active
mHTT CaM bind: mHTT-calmodulin interaction abrogation. P42858. AlphaScreen His-mHTT/GST-CaM binding, luminescence. inhibition, % at 15 µM. 3.6% of 190,000 active;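 further: 0% = both proteins with DMSO and 100% = one protein alone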
* marks the source's active call; other numbers are inactive results; i = inactive; / = no result shown; + = active, no number. In the library only some 3.6% were active in any assay of this set; here they are far more common. No stated cut-off is given here; in the data, active means inhibition above about 50%; inactive means the rest.

SMILES | Pf apPOL block | mHTT CaM bind
Cc1cc(C)c(-c2noc(C)n2)c(NC(=O)c2ccccc2F)n1 | -4 | -3
O=C(Nc1ccccc1F)N1CC2CCCN2c2ccccc21 (stereo not drawn) | -4 | 24
OCc1nc2ccccc2n1Cc1ccccc1 | 1 | 0
O=C(CSc1nnnn1-c1ccccc1)Nc1ccc(-n2cnnn2)cc1 | -2 | 2
O=C(CSc1nc2c(cnn2-c2ccccc2)c(=O)[nH]1)Nc1ccc2c(c1)OCO2 | 3 | 5
Cc1c(C)c2cc3c(-c4ccccc4)coc3c(C)c2oc1=O | -2 | 13
O=C1CCCC2=C1C(c1ccc(OCc3ccccc3F)c(Cl)c1)C1=C(CCCC1=O)N2 | -4 | -6
CC(C)(C)N=C1Nc2ccccc2CNC12CCN(C(=O)Cc1ccccc1)C2 (stereo not drawn) | -4 | 25
O=C(NCc1nc(-c2ccccc2)no1)C1(c2cccs2)CCCC1 | -1 | -29
Cc1ccc(C2=N/C(=C\C(Br)=C\c3ccccc3)C(=O)O2)cc1[N+](=O)[O-] | 2 | 57*
O=Cc1ccc(Br)s1 | / | -6
CN1CCN(c2ccc([N+](=O)[O-])c(Sc3cccc4cccnc34)c2)CC1 | -1 | 35
Cc1cccc(CNC(=O)c2cc(NC(=O)C(C)C)cc3nc(C)ccc23)c1 | -1 | 21
COc1ccc(C)cc1NCc1ccc([N+](=O)[O-])cc1 | -25 | 86*
CCC(C)NC(=O)c1c2c(nc3ccc(C)cc13)CCC2 (stereo not drawn) | -3 | 10
Cc1ccc(NC(=O)CN(C)S(=O)(=O)c2ccc3[nH]c4c(c3c2)CCCC4)c(C)c1 | -2 | 47
O=C(Nc1nnc(-c2ccsc2)o1)c1ccccc1F | -5 | 40
O=C1/C(=C/c2ccc([N+](=O)[O-])cc2)C=C(c2ccccc2)N1c1ccccc1O | 8 | 24
O=C1Nc2ccc(Br)cc2C1(O)Cc1ccccn1 (stereo not drawn) | -8 | 6
O=C1c2cccnc2C(=O)N1c1ccc(Oc2ccc(N3C(=O)c4cccnc4C3=O)cc2)cc1 | -3 | 99*
COc1ccc([C@H]2C[C@@H](n3cc(-c4ccc(F)cc4)nn3)[C@H](O)CN2CC2CCCCC2)cc1 | -3 | -7
Cc1ccnc(NC(c2cc(C)ccc2O)c2ccc3cccnc3c2O)c1 (stereo not drawn) | -7 | 99*
Cc1nc2nc(SCC(=O)NCc3ccccc3)nn2c(C)c1Cc1ccccc1 | -13 | 31
Cc1cccc(N=Cc2nc(-c3ccc(Br)cc3)oc2O)n1 | 2 | -6
COc1ccccc1C(CC(=O)O)c1ccc2c(c1)OCO2 (stereo not drawn) | -7 | -1
SMILES | Pf apPOL block | mHTT CaM bind
O=C(NC(c1ccccc1Cl)c1ccc2cccnc2c1O)c1ccccc1 (stereo not drawn) | 4 | 73*
CCc1cc(C2CCCN2C(=O)Cc2cccc(F)c2)on1 (stereo not drawn) | 0 | -8
COc1ccc(C2(CNC(=O)c3ccccc3[N+](=O)[O-])CCCC2)cc1OC | 1 | 100*
Cc1ccc(C(=O)Nc2ccc(NC(=O)C(F)(F)F)cc2)cc1 | 2 | 19
O=C(Nc1ccc(F)c(Cl)c1)N1CC2CCCN2c2ccccc21 (stereo not drawn) | -3 | 4
CC1=C(C(=O)Nc2ccccc2F)C(c2ccc(Cl)cc2)C2=C(CCCC2=O)N1 (stereo not drawn) | 1 | -13
COc1cccc(C2CC(c3ccc(Br)cc3)=NN2C(=O)c2ccncc2)c1OC (stereo not drawn) | -5 | 61*
COc1ccc(CN2CCc3nc(N4CCC(C)CC4)ncc3C2)c(OC)c1 | 3 | 74*
Cc1ccc([C@H]2C[C@H](n3cc(C4CC4)nn3)[C@@H](O)CN2CC2CCCCC2)cc1 | -6 | 30
Cc1[nH]c2ccc(Br)cc2c(=O)c1CN1CCCC1 | -10 | 0
Cc1ccc(C2=NN(C(=O)CN3CCCC3)C(c3ccc4c(c3)OCO4)C2)cc1 (stereo not drawn) | -7 | 32
O=C1OCCN1C(=O)[C@H]1[C@H](c2ccc(Cl)cc2)C(c2ccc(F)cc2)=NN1c1ccc(Br)cc1 | -7 | 79*
CCN(CCCNC(=O)c1ccc2c(c1)NC(=O)C1CCCN21)Cc1ccccc1 (stereo not drawn) | 50* | 19
CCCc1nn(-c2ccc(Cl)c(Cl)c2)c(C(C)C)c1C(=O)N1CCOCC1 | 0 | 62*
Nc1cccc(Oc2c(F)c(F)c(Oc3cccc(N)c3)c(F)c2F)c1 | -6 | 42
COc1ccc(OC)c(CNc2sc3c(c2C(=O)Nc2ccccc2OC)CCC3)c1 | 4 | 82*
COc1ccc(OCC(=O)N2CCc3c(c(C(=O)NCc4cccc(C)c4)nn3C)C2)cc1 | -6 | 70*
N=c1c(C(=O)NCc2ccccc2)cc2c(=O)n3ccccc3nc2n1Cc1ccco1 | 11 | 85*
COc1cccc(NC(=O)N(C2CCCCC2)C(C)c2ccncc2)c1 (stereo not drawn) | -17 | -3
Cc1cc2[nH]c(C(=O)Nc3cc(F)cc(F)c3)c(CN3CCOCC3)c2s1 | 19 | 18
COc1cccc(N2CCN(C(=O)c3ccnc(-c4cccs4)c3)CC2)c1 | -2 | 32
Cc1cccc(C(=O)NCC2CCCO2)c1 (stereo not drawn) | -3 | -1
O=C(CCc1ccccc1)N1CCc2c(nc3cc(-c4ccccc4)[nH]n3c2=O)C1 | 8 | 72*
COc1ccc(NC(=O)Cn2ccc3c(=O)[nH]ccc32)cc1 | 53* | 18
COc1ccc(C2/C=C\CN(CC(C)C)[C@@H](Cc3ccccc3)C(=O)N2Cc2ccc(F)cc2)cc1 (stereo partly drawn) | -3 | -4
SMILES | Pf apPOL block | mHTT CaM bind
O=C(COc1ccccc1N1C(=O)C2C3CCC(C3)C2C1=O)c1ccc(Cl)cc1 (stereo not drawn) | 1 | 14
O=C(O)c1ccccc1C(=O)c1ccc(N2CCCCC2)c([N+](=O)[O-])c1 | -10 | 3
COc1cccc2c1NC(c1ccccc1Br)C1CC=CC21 (stereo not drawn) | 3 | 38
Cn1cccc1CN1CCCC(c2n[nH]c(C3CC3)n2)C1 (stereo not drawn) | -5 | 7
Cc1ccc(C2=NN(CCC(=O)NCCc3ccc(Cl)cc3)C(=O)CC2)cc1 | -14 | 26
COc1ccccc1C(=O)N1CCCC1COc1ccc(C(=O)N2CCCC2)cc1 (stereo not drawn) | 0 | -5
COc1cccc2cc(C(=O)NCCn3nc(-n4ccnc4C)ccc3=O)oc12 | -5 | -11
COc1ccc(-c2nnc(NC(=O)CN3C(=O)c4ccccc4C3=O)o2)c(OC)c1 | 4 | 52*
Cc1ccc(CNC(=O)c2ccc(N3C(=O)NC4CC3(C)Oc3ccccc34)cc2)cc1 (stereo not drawn) | -8 | 55*
COc1cc(/C=C(\C#N)c2nc3ccc(C)cc3[nH]2)cc(OC)c1O | -4 | 58*
COc1ccc([C@H]2C[C@H](O)[C@@H](n3cc(COC(=O)c4ccccc4)nn3)CN2CC2CCCCC2)cc1 | -2 | 69*
O=C(Nc1nnc(-c2ccco2)o1)c1c[nH]c2ccccc12 | -28 | 72*
CCN(CCNC(=O)c1ccc2[nH]c3c(c2c1)CN(C(C)=O)CC3)c1ccccc1 | -4 | 68*
O=C(c1ccc(-c2cccc([N+](=O)[O-])c2)o1)N1CCOCC1 | -6 | 18
Cc1ccc2c(c1)-c1c(ssc1=S)C(C)(C)N2 | / | 52*
